Ten compounds from PubChem BioAssay can be followed below.

The nature of test [1]: inhibitors of TNFa-induced NFkB p65 translocation, primary screen, imaging, HUVEC, MLSMR starter and 10KST1 sets (AID 438;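 active means inhibition above 20% together with a positive visual image hit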;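 further: compound added about 3h40 before a 20 min TNFalpha stimulation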;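 on inhibition: signal is the nuclear over cytoplasmic p65 intensity ratio per well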). The settings on record: HUVEC TNFa-induced p65 nuclear translocation; cell count: measured here: nuclei count (cytotoxicity indicator), at 2.08 µM; inhibition: at 2 µM, stronger effect = higher value, 0% TNFa-plus-vehicle, 100% no-TNFa wells.
Test [2] can be described thus: reduction of polyQ htt aggregates in cells – imaging, exon1htt(103Q)mCFP cells, high-content imaging, primary screen (AID 483).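 Further: compound exposure lasted 3 days before fixation.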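 On nuclei count: percent of the per-plate median nuclei count of sample wells.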 Particulars: exon1htt(103Q)mCFP cell line, aggregate imaging, at 2 µM; inhibition of aggregation: stronger effect = higher value; nuclei count: measured here: cell count, toxicity.
Test [3] in a line: endothelial E-selectin expression blockers – imaging, HUVEC, immunofluorescence, MLSMR starter and 10KST1 sets, primary screen (AID 487;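 active means visually confirmed hit in the image check and inhibition above 20%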;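 on inhibition: signal is fraction of cell area covered by stained E-selectin grains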;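 on nuclei count: 100% = median nuclei count of all wells on the same plate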). Particulars: HUVEC TNFalpha-induced E-selectin immunofluorescence imaging, at 2 µM; inhibition: stronger effect = higher value; nuclei count: measured here: cell number, toxicity.
In test [4] the target is Voltage-gated potassium channel subunit beta-2 (Rattus norvegicus) (UniProt P62483). The test is described as follows: inhibitors of rat Kvbeta2 reductase activity – biochemical, NADPH fluorescence, primary screen (AID 622;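 active means fluorescence slope higher than the sample average by over 3 SD, cut at about -0.22 in these data, passing the limit was not always enough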;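 further: slope of raw intensity against log time taken from 70 to 1610 s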). Particulars: recombinant KvBeta, 4-cyanobenzaldehyde reduction, at 10 µM, stronger effect = higher value.
Test [5] has the same target. Briefly: enhancers of rat Kvbeta2 NADPH turnover – biochemical, NADPH fluorescence, primary screen (AID 623;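 active means NADPH fluorescence slope more negative than the mean of all samples by about 3 SD, 99.7% confidence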;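 further: fluorescence intensity change per second fitted from 20 to 320 s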). The settings on record: Recombinant KvBeta, NADPH fluorescence decrease slope, 10 min; at 10 µM; stronger effect = lower value.
Test [6] concerns the target Alpha-2C adrenergic receptor (Homo sapiens) (UniProt P18825). Briefly: compounds altering alpha2C-coupled GIRK flux – cell-based, HEK293 alpha2C/GIRK1/2, thallium flux, primary screen (AID 624;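 active means fluorescence slope after compound addition differing from the mean of all screened samples at 99.7% confidence, in either direction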;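 further: slope of fluorescence ratio to pre-addition baseline per second over 15 to 24 s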). The settings on record: thallium flux BTC fluorescence, at 10 µM, actives lie on both sides.
The nature of test [7]: blockers of RIG-like receptor reporter activation – cell-based, Sendai virus stimulus, luciferase, 10K MLSCN set, TLR/RLR signaling modifier project, primary screen (AID 602276;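 active means inhibition at or above 50% at 10 µM; inactive means inhibition below 50%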;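 further: firefly luciferase from ISG56 promoter only with Renilla not read in this screen; 0% = Sendai virus plus DMSO and 100% = medium plus DMSO without virus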). The settings on record: HEK293 RL24 IRF3 luciferase reporter, at 10 µM, stronger effect = higher value. (A reporter such as luciferase makes a cellular process visible.)
Test [8] can be described thus: TLR3 IRF3 reporter activation blockers – cell-based, poly I:C stimulus, luciferase, 10K MLSCN set, primary screen (AID 602277;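 active means inhibition of the reporter signal at or above 50%; inactive means inhibition below 50%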). Particulars: HEK293-TLR3 RL24 IRF3 luciferase reporter, at 10 µM, stronger effect = higher value.

For orientation: inhibition means the drop in the measured response relative to a control, in per cent.

Calls of active or inactive are those of the source.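 How the source made its calls, unless noted: active means visual image review flags a hit and inhibition of aggregation exceeds 20%; inconclusive means visual hit but inhibition at or below 20%; inactive means no hit on visual image review.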

Sequence of Alpha-2C adrenergic receptor (Homo sapiens) (P18825 whole entry, looked up): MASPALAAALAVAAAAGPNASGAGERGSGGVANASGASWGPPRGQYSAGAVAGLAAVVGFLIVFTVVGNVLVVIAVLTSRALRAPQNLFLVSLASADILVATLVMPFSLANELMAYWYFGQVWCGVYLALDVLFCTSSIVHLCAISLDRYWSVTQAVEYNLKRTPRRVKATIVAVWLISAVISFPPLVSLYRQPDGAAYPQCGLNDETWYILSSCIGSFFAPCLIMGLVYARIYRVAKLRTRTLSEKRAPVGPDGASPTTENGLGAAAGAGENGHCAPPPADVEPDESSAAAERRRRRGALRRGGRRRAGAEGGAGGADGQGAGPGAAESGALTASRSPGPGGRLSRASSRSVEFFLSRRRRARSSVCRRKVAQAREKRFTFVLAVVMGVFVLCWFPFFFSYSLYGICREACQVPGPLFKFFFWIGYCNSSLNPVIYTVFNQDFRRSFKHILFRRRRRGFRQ
Sequence of Voltage-gated potassium channel subunit beta-2 (Rattus norvegicus) (P62483 whole entry, looked up): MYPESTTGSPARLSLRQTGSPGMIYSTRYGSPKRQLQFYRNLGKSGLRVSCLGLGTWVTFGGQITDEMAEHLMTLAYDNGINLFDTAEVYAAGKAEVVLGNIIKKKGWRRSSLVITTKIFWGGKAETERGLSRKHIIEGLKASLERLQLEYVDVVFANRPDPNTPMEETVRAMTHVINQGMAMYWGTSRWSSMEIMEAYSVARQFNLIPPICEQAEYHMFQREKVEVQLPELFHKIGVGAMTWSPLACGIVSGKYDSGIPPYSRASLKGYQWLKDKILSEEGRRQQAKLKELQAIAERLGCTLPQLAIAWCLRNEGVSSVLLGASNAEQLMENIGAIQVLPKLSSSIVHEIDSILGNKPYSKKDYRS

For the compound `CCCC1c2ccc(C)n2CCN1C(=O)Nc1ccccc1Cl` (stereo not given), in test [1], the cell count was 243. The inhibition was 2.3% (inactive) in test [1], -1% (inactive) in test [3], -53.4% (inactive) in test [7] and -190% (inactive) in test [8]. Further, in test [2], the inhibition of aggregation is -6.4% (inactive). Besides, the nuclei count in test [2] was determined as 100%; in test [3], 94.7%. The fluorescence slope in test [4] is -0.564 (inactive). Moreover, the NADPH fluorescence slope in test [5] was 2.7e-05 (inactive). The slope in test [6] is 0.0054 (inactive).
In the case of `O=C(O)CN1C(=O)CNC1=O`, the cell count in test [1] turned out to be 249. In addition, the inhibition was 8.5% (inactive) in test [1], -66.2% (inactive) in test [3], 3.07% (inactive) in test [7] and 24% (inactive) in test [8]. The inhibition of aggregation in test [2] was -1.9% (inactive). Also, the results for the nuclei count in test [2] and in test [3] were 60.7% and 119%, respectively. Also, the fluorescence slope in test [4] was -0.519 (inactive). The NADPH fluorescence slope in test [5] was 9.8e-06 (inactive). For the same compound, in test [6], the slope was 0.00529 (inactive).
Regarding `Cc1ccc(CCNC(=O)C2CCCN(S(=O)(=O)c3cnc[nH]3)C2)cc1` (stereo not given), the cell count in test [1] amounted to 603. Further, the inhibition in test [1] was -0.2% (inactive); in test [3], -89.2% (inactive); in test [7], 1.87% (inactive); in test [8], 18% (inactive). For the same compound, in test [2], the inhibition of aggregation is -6.4% (inactive). In addition, the nuclei count in test [2] is 99.1%; in test [3], 135%. In addition, the fluorescence slope in test [4] is -0.577 (inactive). The NADPH fluorescence slope in test [5] was -1.4e-06 (inactive). For the same compound, the slope in test [6] was 0.00614 (inactive).
Turning to `O=C(c1cc(C2CC2)on1)N1CCN(C(c2ccccc2)c2ccccc2)CC1`, the cell count in test [1] stood at 731. For the same compound, the inhibition is -3.5% (inactive) in test [1], -61% (inactive) in test [3], 7.04% (inactive) in test [7] and 35.9% (inactive) in test [8]. In addition, the inhibition of aggregation in test [2] is 25% (inactive). Moreover, the nuclei count in test [2] was 82%; in test [3], 89.3%. In test [4], the fluorescence slope is -0.573 (inactive). Besides, the NADPH fluorescence slope in test [5] was -7.4e-06 (inactive). Further, the slope in test [6] is 0.00569 (inactive).
For the compound `O=S(=O)(c1ccc(N2CCN(c3ccc(F)cc3)CC2)cc1)N1CCCC1`, the cell count in test [1] turned out to be 230. Also, the inhibition in test [1] is 14% (inactive); in test [3], -32.4% (inactive); in test [7] it was 10.2% (inactive); in test [8] it was 19.7% (inactive). Further, the inhibition of aggregation in test [2] was -8.7% (inactive). The nuclei count in test [2] was 95.7%; in test [3] it was 106%. Also, in test [4], the fluorescence slope was -0.476 (inactive). Also, the NADPH fluorescence slope in test [5] was -2.4e-05 (inactive). Also, in test [6], the slope was 0.00651 (inactive).
Consider `COc1ccc(-c2noc(-c3ccccc3C(=O)Nc3cccnc3)n2)cc1OC`, for which the cell count in test [1] came out at 395. In addition, the inhibition was -5.7% (inactive) in test [1], -57.8% (inactive) in test [3], 1.54% (inactive) in test [7] and 0.376% (inactive) in test [8]. Further, the inhibition of aggregation in test [2] is -13.9% (inactive). Moreover, the nuclei count was found to be 103% in test [2] and 115% in test [3]. Besides, the fluorescence slope in test [4] is -0.458 (inactive). Further, in test [5], the NADPH fluorescence slope is -3.1e-05 (inactive). In addition, the slope in test [6] was 0.00579 (inactive).
For the compound `CCOC(=O)CN(C(=O)c1ccccc1)c1ccccc1C`, in test [1], the cell count was determined as 600. In addition, the inhibition was -2.5% (inactive) in test [1], 36% (inactive) in test [3], 3.43% (inactive) in test [7] and 31% (inactive) in test [8]. Moreover, the inhibition of aggregation in test [2] was -11.5% (inactive). The values for the nuclei count in test [2] and in test [3] were 108% and 72.6%, respectively. For the same compound, in test [4], the fluorescence slope was -0.419 (inactive). Besides, the NADPH fluorescence slope in test [5] was 1.1e-05 (inactive). For the same compound, the slope in test [6] is 0.00342 (inactive).
Consider `CCN(CC)CCCNC(=O)c1cn(C)c2ccc(S(=O)(=O)N(C)C)cc2c1=O`, for which the cell count in test [1] is 559. In addition, the inhibition in test [1] was -2.8% (inactive); in test [3], 69.2% (active); in test [7], 7.25% (inactive); in test [8] it was 33.2% (inactive). In test [2], the inhibition of aggregation is -53.9% (inactive). In addition, the nuclei count worked out at 73.6% in test [2] and 98.9% in test [3]. The fluorescence slope in test [4] was -0.587 (inactive). The NADPH fluorescence slope in test [5] is -3.7e-05 (inactive). Also, in test [6], the slope was 0.00615 (inactive).
On to `CCC(C)(C(=O)NC1CCCCC1)N(CC1CCCO1)C(=O)c1ccccn1` (stereo not given), for which the cell count in test [1] is 345. For the same compound, the inhibition was 3% (inactive) in test [1], -5.3% (inactive) in test [3], 15.2% (inactive) in test [7] and 26.8% (inactive) in test [8]. The inhibition of aggregation in test [2] is 6.3% (inactive). The nuclei count amounted to 90.8% in test [2] and 104% in test [3]. For the same compound, the fluorescence slope in test [4] was -0.418 (inactive). The NADPH fluorescence slope in test [5] was -8.5e-05 (inactive). Also, in test [6], the slope is 0.0062 (inactive).
Regarding `CCc1nn2c(=O)cc(CSc3nc4sc5c(c4c(=O)n3C)CCCC5)nc2s1`, in test [1], the cell count is 536. Also, the inhibition in test [1] was -14.1% (inactive); in test [3], 38% (inactive); in test [7], -3.07% (inactive); in test [8], -3.25% (inactive). In addition, the inhibition of aggregation in test [2] was -13.9% (inactive). The figures for the nuclei count in test [2] and in test [3] were 118% and 65.2%, respectively. The fluorescence slope in test [4] is -0.598 (inactive). Also, in test [5], the NADPH fluorescence slope is 4.1e-05 (inactive). Besides, the slope in test [6] is 0.00602 (inactive).
